Results on four compounds are retold here after PubChem BioAssay AID624388 (National Center for Advancing Translational Sciences (NCATS), 2012).

Calls of active or inactive are those of the source. Calls come from the whole dose curve; as a rule, active = well fitted curve in the direction sought with a large enough effect; inactive = no such curve, though single readings can be large or run the other way.

In the test the target is Pyruvate kinase PKLR (Homo sapiens) (UniProt P30613). The experiment in a line: qHTS for Activators of Human Muscle Isoform 2 Pyruvate Kinase (PK): Extended Characterization using Reticulocyte PK Probe 2. As to conditions: purified hPK-R, ATP production, Kinase-Glo luminescence; series mostly up to 58 µM; activity change, positive = activation: at the top concentration. From the text: Human pyruvate kinase reticulocyte (hPK-R) enzyme was supplied as a highly purified (>95% pure) preparation from Structural Genomics Consortium in Toronto (Ontario, Canada) and assayed for its ability to generate ATP from ADP using phosphoenolpyruvate (PEP) as a substrate. ATP generation was detected in a coupled reaction by luciferase-mediated luminescence, an ATP-dependent process. Pyruvate kinase substrates, PEP and ADP, were present in the assay at Km and approximately 10-fold below Km respectively. The enzyme was assayed at an intermediate level of activity to screen for both inhibitors and activators. NIH Chemical Genomics Center [NCGC] NIH Molecular Libraries Probe Centers Network [MLPCN] MLPCN Grant: MH085679 Assay Submitter (PI): Matthew G. Vander Heiden, Harvard Medical School
Sequence of Pyruvate kinase PKLR (Homo sapiens) (P30613 whole entry, looked up, canonical isoform): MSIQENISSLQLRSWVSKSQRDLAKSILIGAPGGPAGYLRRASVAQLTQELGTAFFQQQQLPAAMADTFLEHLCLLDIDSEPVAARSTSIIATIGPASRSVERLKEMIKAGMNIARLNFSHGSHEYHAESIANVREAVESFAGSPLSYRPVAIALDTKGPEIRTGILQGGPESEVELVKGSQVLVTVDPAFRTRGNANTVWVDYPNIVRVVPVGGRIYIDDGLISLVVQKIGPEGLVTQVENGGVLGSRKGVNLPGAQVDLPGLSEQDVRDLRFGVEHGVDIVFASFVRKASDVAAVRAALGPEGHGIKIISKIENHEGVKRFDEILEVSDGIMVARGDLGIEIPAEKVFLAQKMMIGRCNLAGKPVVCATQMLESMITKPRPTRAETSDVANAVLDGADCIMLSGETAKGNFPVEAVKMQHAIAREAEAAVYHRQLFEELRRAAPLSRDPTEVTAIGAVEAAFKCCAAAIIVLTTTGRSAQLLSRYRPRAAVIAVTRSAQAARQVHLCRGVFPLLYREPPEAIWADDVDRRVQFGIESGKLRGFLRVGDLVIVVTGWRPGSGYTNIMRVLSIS
Three uL of substrate mix (at r.t.) in assay buffer (50 mM Imidazole pH7.2, 50 mM KCl, 7 mM MgCl2, 0.01% Tween 20, 0.05% BSA) was dispensed into white solid bottom 1,536 well microtiter plates so that the final concentrations of substrates in the assay were 0.1 mM ADP and 0.5 mM PEP. 23 nL of compound were delivered by a pin tool and 1 uL of enzyme mix (final concentration of 0.1 nM) in assay buffer (4 degree Celsius) was added. Plates were incubated at room temperature for 1 hour. Two uL of detection mix (Kinase-Glo, Promega; at 4 degree Celsius protected from light) was added and luminescence read by a ViewLux (Perkin Elmer) at 1 second exposure/plate. Data were normalized to the uninhibited (row 31). Additionally, a no enzyme and 5-fold enzyme control was dispensed in row 32, split equally between the two conditions.
On the technique in general: Quantitative high-throughput screening tests each substance at several concentrations.
For `Cc1ccc(NS(=O)(=O)c2ccc3c(c2)CCC(=O)N3)cc1C`, the “activity change, positive = activation” value is 0.285% (inactive).
In the case of `COc1cccc(Cn2ncc3c4sc(S(C)=O)cc4n(C)c3c2=O)c1` (centres undefined) it was 11.4% (inactive); in that of `O=S(=O)(c1ccc2c(c1)OCCO2)N1CCN(S(=O)(=O)c2c(F)cccc2F)CC1`, -1.4% (inactive); in that of `Nc1cccc(S(=O)(=O)N2CCCN(S(=O)(=O)c3ccc4c(c3)OCCO4)CC2)c1`, 5.42% (inactive).
